CYP2C19 activ – human CYP2C19 activators, primary screen, biochemical, luminescence | Cytochrome P450 2C19 (Homo sapiens), P33261 | recombinant CYP2C19, luciferin-H EGE luminescence; hits give high values; 0 = fully inhibited enzyme, 1 = untreated enzyme | activation factor at 5 µM | 96,000 tested, under 10 active | AID 1025, 2008;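 active = activation factor of at least 2 at 5 µM in the primary screen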
E-sel TNF inh – E-selectin induction blockers in HUVEC – imaging, immunofluorescence, high content, primary screen | HUVEC TNFa-induced E-selectin immunofluorescence | inhibition, % at 2 µM | hit rate 0.71% among 120,000 | AID 1246, 2008;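 active = inhibition above the batch mean plus 3 SD, and confirmed as a hit on visual image review, cut at about 43% in these data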
CYP2C9 act – human CYP2C9 activators, primary screen, biochemical, luminescence | activation factor at 5 µM | hit rate 1.4% among 96,000 | recombinant CYP2C9, luciferin-H conversion; hits give high values; factor 1 = untreated enzyme, 0 = blocked | Cytochrome P450 2C9 (Homo sapiens), P11712;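 active = activation factor of 2 or more for CYP2C9 at a 5 µM dose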
Target sequence (P11712 whole entry, looked up): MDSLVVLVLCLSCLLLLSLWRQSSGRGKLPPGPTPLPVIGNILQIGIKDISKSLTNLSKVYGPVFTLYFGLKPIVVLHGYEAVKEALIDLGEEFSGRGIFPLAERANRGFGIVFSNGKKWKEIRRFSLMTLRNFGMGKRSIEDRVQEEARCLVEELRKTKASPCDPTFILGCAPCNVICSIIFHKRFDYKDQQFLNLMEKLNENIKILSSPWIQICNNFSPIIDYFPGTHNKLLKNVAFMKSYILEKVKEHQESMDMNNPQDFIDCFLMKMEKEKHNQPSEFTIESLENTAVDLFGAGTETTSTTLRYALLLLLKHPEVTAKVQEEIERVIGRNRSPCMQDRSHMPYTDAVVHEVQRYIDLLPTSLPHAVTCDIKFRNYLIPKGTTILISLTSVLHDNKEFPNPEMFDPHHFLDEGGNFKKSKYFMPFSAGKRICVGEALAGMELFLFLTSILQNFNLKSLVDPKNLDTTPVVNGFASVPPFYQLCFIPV
CYP2C19 inh – blockers of cytochrome P450 2C19 activity – biochemical, luminescence, ADME assay, primary screen; hit rate 21% among 96,000; inhibition, % at 5 µM; CYP2C19 Supersomes, luciferin-H EGE luminescence, 30 min; P33261;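 active = CYP2C19 inhibition above a set limit at 5 µM in the primary screen, cut at about 50% in these data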
cytoskel mod – modifiers of F-actin cytoskeleton organization, primary screen, imaging, HUVEC, phalloidin staining, high-content imaging | HUVEC TNFa F-actin phalloidin imaging | inhibition, % at 2 µM | hit rate 0.18% among 91,000 | AID 836, 2007;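 active = inhibition above the batch mean plus 3 SD and confirmed as a hit by visual image inspection, cut at about 30% in these data, passing the limit was not always enough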
CYP2C9 inhib – blockers of cytochrome P450 2C9 activity – biochemical, luminescence, ADME assay, primary screen | hit rate 20% among 96,000 | inhibition, % at 5 µM | AID 777, 2007 | CYP2C9 Supersomes, luciferin-H conversion;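 active = blocking of liver enzyme CYP2C9 beyond about 50% at 5 µM, limit read from the data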
Of the large screens only hits and unclear results are named; the others gave an inactive call. An excerpt weighted towards active compounds, which were near 22% of everything screened.

COc1cc(CSc2nnnn2-c2ccc(C)cc2)cc(OC)c1OC	CYP2C9 inhib 64 (no result: cytoskel mod)
CCCn1nnc(NC(=O)c2ccc(F)cc2)n1	none
Cn1cnnc1Sc1cc(N2CCN(S(=O)(=O)c3ccc(Cl)c(Cl)c3)CC2)ccc1[N+](=O)[O-]	CYP2C19 inh 100, CYP2C9 inhib 89
CN(C)S(=O)(=O)N1CCN(c2cc(Cl)ccc2Cl)CC1	CYP2C19 inh 91, CYP2C9 inhib 68
COc1ccccc1CNc1nc2nc(C)c(Cl)c(=O)n2[nH]1	CYP2C9 inhib 61
O=C(NC1CS(=O)(=O)CC1NCc1ccco1)c1ccccc1 (configuration not stated)	none
Fc1ccc(-c2nnn(Cc3nc4ccccc4s3)n2)cc1	CYP2C19 inh 89.2
O=C(c1cnn2c(C(F)F)cc(C3CC3)nc12)N1CCc2ccccc2C1	CYP2C19 inh 74
Cc1cc(C)c2cc(CN(CCO)C(=O)Nc3ccc(F)cc3)c(=O)[nH]c2c1	CYP2C19 inh 74
Cc1ccc(C)c(-c2nnc(OCC(=O)Nc3cc(C)on3)c3ccccc23)c1	CYP2C19 inh 75.9, CYP2C9 inhib 94.7 (no result: cytoskel mod)
O=C(C1CCCO1)N1CCC(O)(c2ccccc2)CC1 (configuration not stated)	none
O=C(OCc1cnc(Cl)s1)c1cccc(Cl)c1Cl	CYP2C19 inh 92 (no result: E-sel TNF inh)
Cc1cc(C)cc(NC(=O)CSCc2nc3c(nnn3Cc3ccc(F)cc3)c(=O)[nH]2)c1	none (no result: CYP2C19 activ, CYP2C9 act, CYP2C19 inh, CYP2C9 inhib)
COc1ccc(CCNC(=O)CCC2COc3ccccc3O2)cc1OC (configuration not stated)	CYP2C9 inhib 68
COc1ccc(OC)c(-n2c(SC)nnc2-c2c[nH]c3ccccc23)c1	CYP2C19 inh 78, CYP2C9 inhib 68 (no result: E-sel TNF inh, cytoskel mod)
O=C(NC1CCCC1)c1ccc2nc(-c3ccco3)c(-c3ccco3)nc2c1	CYP2C9 inhib 59
CC(C)CC(NS(=O)(=O)c1cc(C(=O)O)ccc1Cl)C(=O)O (configuration not stated)	none (no result: CYP2C19 activ, CYP2C9 act, CYP2C19 inh, cytoskel mod, CYP2C9 inhib)
COC(=O)c1ccc(COc2ncnc3c(Cl)cc(Cl)cc23)o1	CYP2C9 inhib 61.5
CCn1cc(C(=O)NCCCN(C)C)c(=O)c2cc(F)c(N3CCN(C)CC3)cc21	none
Cc1ccc(NC(=O)CS(=O)CC(=O)NCC2CCCO2)cc1 (configuration not stated)	none
Cc1cccc(NC(NC(=O)c2cccnc2)C(Cl)(Cl)Cl)c1 (configuration not stated)	CYP2C9 inhib 83
Cc1nn(Cc2cccc(C(=O)Nc3ccn(Cc4c(F)c(F)cc(F)c4F)n3)c2)c(C)c1[N+](=O)[O-]	CYP2C19 inh 86, CYP2C9 inhib 93
COc1ccc(NC(=S)N(CCCN2CCOCC2)C(C)c2cc3ccccc3o2)cc1 (configuration not stated)	none (no result: CYP2C19 activ, CYP2C9 act, CYP2C19 inh, cytoskel mod, CYP2C9 inhib)
Cc1cc2ccccc2c(=O)n1CC(=O)Nc1ccc2c(c1)OCO2	none (no result: CYP2C19 activ, CYP2C9 act, CYP2C19 inh, cytoskel mod, CYP2C9 inhib)
COCCNC(=O)c1ccccc1-c1nc(-c2ccccc2OC)no1	none
O=C(Cc1cccs1)Nc1nnc(-c2ccncc2)s1	CYP2C19 inh 98.2, CYP2C9 inhib 95.6 (no result: cytoskel mod)
CCC1CCCCN1C(=O)c1nn2cccnc2c1Cl (configuration not stated)	none (no result: cytoskel mod)
CC(C)c1ccc(NC(=O)c2cc(S(=O)(=O)NCC3COc4ccccc4O3)ccc2F)cc1 (configuration not stated)	none (no result: CYP2C19 activ, CYP2C9 act, CYP2C19 inh, cytoskel mod, CYP2C9 inhib)
COC(=O)C(CCCCNC(=O)c1ccc([N+](=O)[O-])cc1)NC(=O)c1ccc([N+](=O)[O-])cc1 (configuration not stated)	none (no result: CYP2C19 activ, CYP2C9 act, CYP2C19 inh, cytoskel mod, CYP2C9 inhib)
CC(C)CCNC(=O)C(NS(=O)(=O)c1ccc2c(c1)c(=O)n(C)c(=O)n2C)c1ccccc1 (configuration not stated)	none (no result: E-sel TNF inh)
CCCNC(=S)N(Cc1ccccc1)Cc1nc2ccccc2c(=O)[nH]1	none (no result: CYP2C19 activ, CYP2C9 act, CYP2C19 inh, cytoskel mod, CYP2C9 inhib)
NC(=O)C(c1ccc(Cl)cc1Cl)c1ncc(C(F)(F)F)cc1Cl (configuration not stated)	CYP2C19 inh 87.9
CCN(CC)C(=O)CSc1nc2ncc(Cl)cc2[nH]1	CYP2C19 inh 52 (no result: cytoskel mod)
CCn1c(SCC(=O)N/N=C/c2ccc(C)o2)nnc1-c1ccccc1	none
CCc1nc(NCCN2CCOCC2)c2oc3ccccc3c2n1	CYP2C19 inh 56.9 (no result: E-sel TNF inh)
Clc1ccc(Cn2cc(/C=N/n3cnnc3)c3ccccc32)cc1	CYP2C19 inh 80 (no result: cytoskel mod)
Cc1ccc(/C(CSc2nccn2-c2ncc(C(F)(F)F)cc2Cl)=N\O)cc1	CYP2C19 inh 56, CYP2C9 inhib 52

Assay outcomes deposited in PubChem by several laboratories.
